# Calls of active or inactive are those of the source. How the source made its calls: active means hit-call score of the fitted dose curve at least 0.9, where 1 is the maximum; inactive means score below 0.9.
# Read-out: Glutathione S-Transferase (GSTA2), GSTA2 (gene 2939)
# Assay: LTEA_HepaRG_GSTA2: Life Technologies and Expression Analysis (LTEA) Assay for Glutathione S-Transferase (GSTA2) using HepaRG (AID 2283497)
# Details: mRNA level, 48 h; actives raise or lower the signal
# Method: LTEA_HepaRG is a cell based, multiplexed-readout assay that uses HepaRG, a human liver cell line, with measurements taken at 48 hours after chemical dosing on a 96-well plate.LTEA_HepaRG_GSTA2 is one of 102 assay component(s) measured in the LTEA HepaRG cell culture assay. It is a marker of Oxidative Stress.Data from the assay component LTEA_HepaRG_GSTA2 was analyzed into 1 endpoint. This assay endpoint, LTEA_HepaRG_GSTA2, was analyzed with bidirectional fitting relative to DMSO as the negative control and baseline of activity. Using a type of inducible reporter, measures of mRNA induction for gain or loss-of-signal activity can be used to understand regulation of transcription factor activity. To generalize the intended target to other relatable targets, this assay endpoint is annotated to the transferase intended target family, where the subfamily is alkyl and aryl transferase.
# A total of 1060 chemcials from the ToxCast library were tested in eight-point concentration-response experiments. Cell culture and cytotoxicity assays were conducted at Thermo Fisher Scientific's Custom Services facility (Madison, WI). A single lot of human HepaRG cells (Thermo Fisher Scientific, Frederick, MD) was used for the cell culture experiments. 96-well format collagen type I coated plates of human HepaRG cells were prepared using established methods. Briefly, cryopreserved HepaRG cells were thawed, plated at a density of approximately 100,000 cells/well in HepaRG Thaw, Plate, and General Purpose media (HPRG770, Thermo Fisher Scientific), and incubated for 48 hours. 0.5% DMSO was selected as vehicle control to balance the requisite need of DMSO in HepaRG cultures to maintain differentiation (for example, baseline metabolism, proportions of hepatocytes vs. cholangiocytes), while enabling further hepatic receptor pathway activation (for example, PXR and CAR) in response to chemical exposure. 48 hours after plating, the culture medium was replaced with HepaRG Serum-Free Incudtion Media. Cells were exposed to each test chemical in duplicate and maintained in CO2 incubators for another 48 hours. Chemical plates were thawed to room temperature and 200x concentrations of treatment groups were prepared. 8-point conentration-reponse curves were made with the highest exposure at 100 uM, followed by half-log dilutions, all in 0.5% DMSO. Each test plate contained variouse controls, induction positive controls (1mM phenobarbital), cytotoxicity positive controls ([…] aflatoxin B1), vehicle controls (0.5% DMSO), and total lysis controls (0.5% DMSO). Cell morphology images were taken using an Essen IncuCyte FLR automated microscope, with six 96-well plates imaged in about 24 minutes. Images were captured and exported and JPEG files. Spent culture media was transfered to black-well plates for the LDH assay, and remaining media was sorted at -80 C for later use. Cells were treated with RLT buffer and frozen until shipped for gene expression analysis. Total RNA was isolated from the cell suspension in 75 uL of Buffer RLT (Qiagen, Germantown, MD 20874) by Quintiles/Expression Analysis (Durham, NC) using a custom isolation procedure. Total RNA from each plate well was transferred to a preamplification plate. Fluidigm's 96.96 Dynamic ArrayTM (Fluidigm, Amsterdam, the Netherlands) technology was used for gene expression analyses by quantitative reverse transcription polymerase chain reaction (qRT-PCR, performed by Quintiles/Expression Analysis, Durham, NC)89. Standard TaqManTM Assays (Applied Biosystems/ThermoFisher Scientific, Foster City, CA) were used to assess the expression of 93 genes selected based on their selectivity and sensitivity to important hepatic receptors known to be modulated by environmental chemicals; importance in human hepatocyte functionality; and hepatotoxicity. […]
Structure (SMILES),outcome,AC50
OCC(CO)(CBr)CBr,inactive,–
O=C(c1ccccc1)c1ccccc1,inactive,–
CCCCC(CC)C(=O)O (stereo not given),inactive,–
O=C1NS(=O)(=O)c2ccccc21,inactive,–
CN(C)CCOC(c1ccccc1)c1ccccc1,inactive,–
CCCCC=O,inactive,–
CCCCCCCCCCCCCCC,inactive,–
O=C(CCCN1CCC(O)(c2ccc(Cl)cc2)CC1)c1ccc(F)cc1,–,78 µM (active)
CCC(C)c1ccccc1O (stereo not given),inactive,–
CN(Cc1cnc2nc(N)nc(N)c2n1)c1ccc(C(=O)N[C@@H](CCC(=O)O)C(=O)O)cc1,–,0.264 µM (active)
N=C(N)c1ccc(OCCCCCOc2ccc(C(=N)N)cc2)cc1,–,7.03 µM (active)
Cc1[nH]nc2c1N=C(c1ccccc1Cl)c1cc([N+](=O)[O-])ccc1N2,–,17.2 µM (active)
CCCCc1oc2ccccc2c1C(=O)c1cc(I)c(OCCN(CC)CC)c(I)c1,–,59 µM (active)
CC(=O)Nc1ccc(O)cc1,inactive,–
CS(=O)(=O)c1ccc([C@@H](CC2CCCC2)C(=O)Nc2cnccn2)cc1Cl,–,73.7 µM (active)

# — PubChem BioAssay (EPA / NIEHS)
